# Results reported in the supplement of paper PMC13094657.
# ± gives the standard deviation of the averaged measurements.
# Key:
# MDA-MB-231 [1] = experiment: cell viability relative to vehicle unstimulated control (fraction); higher = more viable cells; conditions: pre-treatment time: 18 h then 24 h IFNg/TNF
# MDA-MB-231 [2] = experiment: kynurenine production, fold change vs DMSO IFNg/TNF control; higher = more kynurenine produced (less inhibition); conditions: pre-treatment time: 18 h then 24 h IFNg/TNF
# Outline: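 After trichloroacetic acid and p-dimethylaminobenzaldehyde treatment, supernatants were read at 492 nm, with 0–100 μM standards. These came from MDA-MB-231 cells (7 × 10^4/well, 96-well plates) pre-treated 18 h with natural products in 0.1% DMSO and then exposed 24 h to IFNγ (1 U/ml) and TNF (6.25 ng/ml) at 37°C. Values for kynurenine production are fold changes over same-plate cytokine-stimulated vehicle wells, averaged over duplicate plates in the first screening round.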
# 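Wherever cell viability relative to vehicle unstimulated control is given: viability of the cells left after supernatant collection, read with Deep Blue dye added for 4 h, as absorbance at 570 nm minus 600 nm.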
Structure (SMILES),cell viability (MDA-MB-231 [1]),kynurenine production (MDA-MB-231 [2])
C=C1C(=O)O[C@H]2[C@H]1CCC(C)=C1CC[C@@](C)(O)[C@@H]12 [Micheliolide] (compound dose: 10 uM),0.904 ± 0.063,0.591 ± 0.11
CC(C)=CCC/C(C)=C/C=O [Citral] (compound dose: 10 uM),0.922 ± 0.019,0.864 ± 0.074
C[C@H]1O[C@@H](Oc2c(-c3cc(O)c(O)c(O)c3)oc3cc(O)cc(O)c3c2=O)[C@@H](O)[C@@H](O)[C@@H]1O [Myricitrin] (compound dose: 10 uM),0.988 ± 0.021,0.694 ± 0.16
C/C=C1\C(=O)C[C@H]2[C@@H]3CCC4=CC(=O)CC[C@]4(C)[C@H]3CC[C@]12C [Guggulsterone] (compound dose: 10 uM),0.9378 ± 0.0046,0.324 ± 0.043
CC(=O)c1c[nH]c2ccccc12 [3-acetylindol] (compound dose: 10 uM),0.955 ± 0.15,1.11 ± 0.14
CC1(C)CC[C@]2(C(=O)O[C@@H]3O[C@H](CO)[C@@H](O)[C@H](O)[C@H]3O)CC[C@]3(C)C(=CC[C@@H]4[C@@]5(C)CC[C@H](O[C@@H]6O[C@H](CO)[C@@H](O)[C@H](O[C@@H]7O[C@H](CO)[C@@H](O)[C@H](O)[C@H]7O)[C@H]6O[C@@H]6O[C@H](CO)[C@@H](O)[C@H](O)[C@H]6O)[C@@](C)(CO)[C@@H]5CC[C@]43C)[C@@H]2C1 [Araloside VII] (compound dose: 10 uM),0.941 ± 0.026,0.825 ± 0.13
CC1OC(OC2C(OC3CCC4(C)C(CCC5(C)C4CC=C4C6CC(C)(C)CCC6(C(=O)OC6OC(COC7OC(CO)C(O)C(O)C7O)C(O)C(O)C6O)CCC45C)C3(C)CO)OCC(O)C2O)C(O)C(O)C1O (stereo not given) [Dipsacoside B] (compound dose: 10 uM),0.976 ± 0.042,0.861 ± 0.32
C[C@H]1[C@@H](O)O[C@@H]2O[C@@]3(C)CC[C@H]4[C@H](C)CC[C@@H]1[C@@]24OO3 [Dihydroartemisinin] (compound dose: 10 uM),0.978 ± 0.069,0.688 ± 0.12
CC1(C)[C@@H](O)CC[C@]2(C)[C@H]3CC=C4[C@@H]5C[C@@]6(C)C[C@H](OC6=O)[C@]5(C)CC[C@@]4(C)[C@]3(C)CC[C@@H]12 [Wilforlide A] (compound dose: 2 uM),0.877 ± 0.047,0.834 ± 0.13
CC(=O)OC(CC(C)C1=C2C[C@H](O)C3[C@@]4(C)CCC(=O)C(C)(C)C4CC[C@]3(C)[C@@]2(C)CC1)C1OC1(C)C (stereo not given in full) [Alisol B 23-acetate] (compound dose: 10 uM),1.05 ± 0.034,1.27 ± 0.24
C=C(C)C1CC=C(C)CC1 (stereo not drawn) [(s)-(-)-limonene] (compound dose: 10 uM),0.944 ± 0.051,0.84 ± 0.099
C[C@H](CC[C@@H](OC[C@@H]1O[C@H](OC[C@H]2O[C@@H](O)[C@H](O)[C@@H](O)[C@@H]2O)[C@@H](O)[C@H](O)[C@H]1O)C(C)(C)O)[C@H]1CC[C@@]2(C)[C@@H]3CC=C4[C@@H](CC[C@H](O)C4(C)C)[C@]3(C)[C@H](O)C[C@]12C [Mogroside IIA1] (compound dose: 10 uM),1.22 ± 0.15,1.07 ± 0.13
CC(C)=CCC[C@](C)(O[C@@H]1O[C@H](CO[C@@H]2O[C@H](CO)[C@@H](O)[C@H](O)[C@H]2O)[C@@H](O)[C@H](O)[C@H]1O)[C@H]1CC[C@]2(C)[C@@H]1[C@H](O)C[C@@H]1[C@@]3(C)CC[C@H](O[C@@H]4O[C@H](CO)[C@@H](O)[C@H](O)[C@H]4O[C@@H]4O[C@H](CO)[C@@H](O)[C@H](O)[C@H]4O[C@@H]4OC[C@@H](O)[C@H](O)[C@H]4O)C(C)(C)[C@@H]3CC[C@]12C [Notoginsenoside Fa] (compound dose: 10 uM),1.21 ± 0.15,1.06 ± 0.13
C[C@@]12CC[C@@H]3[C@@](CC[C@H]4[C@@]3(C)CCC[C@@]4(C)C(=O)O)(CC1=O)C2 [Isosteviol] (compound dose: 10 uM),1.02 ± 0.084,0.998 ± 0.055
CC1(C)CCC[C@](C)([C@H]2CC[C@]3(C)[C@@H]2[C@H](O)C[C@@H]2[C@@]4(C)CC[C@H](O)C(C)(C)[C@@H]4CC[C@]23C)O1 [Panaxadiol] (compound dose: 10 uM),1.04 ± 0.013,0.719 ± 0.088
COc1ccc(-c2coc3cc(O)ccc3c2=O)cc1 [Formononetin] (compound dose: 10 uM),0.988 ± 0.032,0.873 ± 0.0092
CC(=O)O[C@]12C[C@H](C)[C@H](OC(=O)/C=C/c3ccccc3)[C@@H]1/C=C(/CO)CC[C@H]1[C@@H](/C=C(\C)C2=O)C1(C)C [Euphorbia factor L22] (compound dose: 10 uM),1.11 ± 0.047,0.964 ± 0.092
CC12CCC(CC1=O)C2(C)C (stereo not given) [Camphor] (compound dose: 10 uM),0.977 ± 0.016,0.832 ± 0.21
C[C@@H]1O[C@@H](O[C@H]2[C@H](O[C@H]3CC[C@@]4(C)[C@@H](CC[C@]5(C)[C@@H]4CC=C4[C@@H]6CC(C)(C)CC[C@]6(C(=O)O[C@@H]6O[C@H](CO[C@@H]7O[C@H](CO)[C@@H](O)[C@H](O)[C@H]7O)[C@@H](O)[C@H](O)[C@H]6O)CC[C@]45C)[C@]3(C)CO)OC[C@H](O)[C@@H]2O)[C@H](O)[C@H](O[C@@H]2O[C@H](CO)[C@@H](O)[C@H](O)[C@H]2O)[C@H]1O [Macranthoidin A] (compound dose: 10 uM),0.901 ± 0.011,1.08 ± 0.014
CC(=O)O[C@H]1C(=O)[C@@]2(C)[C@H]([C@H](OC(=O)c3ccccc3)[C@]3(O)C[C@H](OC(=O)[C@H](O)[C@@H](NC(=O)c4ccccc4)c4ccccc4)C(C)=C1C3(C)C)[C@]1(OC(C)=O)CO[C@@H]1C[C@@H]2O [7-epi-Taxol] (compound dose: 10 uM),0.791 ± 0.032,0.3 ± 0.026
